Growth inhibition data for 18 compounds are collected here from PubChem BioAssay (NCI).

The panel holds about 79,000 compounds, 15% with a hit somewhere; the sample as a whole holds those more often. Unmarked numbers belong to inactive results. The source made the active and inactive calls. Cut-off read from the data, not from the text of the source: active = growth inhibition above about 70%; inactive = the rest.

This assay in a line: NCI Yeast Anticancer Drug Screen. Data for the bub3 strain (AID 167). As to conditions: S. cerevisiae bub3 mutant strain, at 50.0 µM, active compounds read high. An outline of the steps:
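Readout: yeast growth inhibition, expressed relative to vehicle-only wells. The test organism is a mutant strain from a panel with lesions in DNA repair or checkpoint genes.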
As for `CC(NC(=O)C(=O)c1ccccc1)c1ccccc1` (stereo not drawn), the growth inhibition is 27.4%.
The value for `CC12CC3C(CC1O2)C3(C)C` (stereo not drawn) was 1.35%.
Consider `CCOC(=O)c1ccc(N=C(N)N)cc1`, for which the growth inhibition is 17.2%.
As for `C=C1C2CCC3(CCC4C5(C)CCCC4(CN(C(C)=O)C5)C3C2)C1O` (stereo not drawn), the figure is 6.25%; as for `CC(=O)NNc1nc(C)c(C(/C=C/c2ccccc2O)=N/N=C(N)N)s1`, -10.6%; as for `CCCCC(=O)C(CC)(c1ccccc1)N(C)C` (stereo not drawn), -2.35%.
With `c1ccc2c(c1)ccc1c2c[n+](CCCCCCCC[n+]2cc3c4ccccc4ccc3c3ccccc32)c2ccccc12`, the growth inhibition is 83.2% (active).
As for `NC(CCC(F)(F)F)C(=O)O` (stereo not drawn), the growth inhibition was 17.5%.
As for `C/C(CC(O)(C(F)(F)Cl)C(F)(F)Cl)=N\Nc1ccccc1`, the figure is -0.9%.
Turning to `Cc1cc(Br)c[nH]c1=O`, the growth inhibition was -29.1%.
As to `CN1CC2=C(NC(=S)NC2c2ccccc2Cl)/C(=C/c2ccccc2Cl)C1` (stereo not drawn), the growth inhibition was 61.8%.
In the case of `CCC(=O)c1c(O)cc(O)cc1O`, the growth inhibition was 2.5%.
Regarding `CCCCOC(OCCCC)C(OCCCC)OCCCC`, the growth inhibition is 16.4%.
Regarding `CC(C)C1CCC2(C)C(CCC3C4(C)CCCC32OC4)C1` (stereo not drawn), the growth inhibition was 48%.
The value for `CC(OC(C)C(N)=O)C(N)=O` (stereo not drawn) was 4.9%; that for `CCC1c2ccccc2[C@H]2C(c3ccccc3)=NN(c3ccccc3)[C@H]2N1CC` (stereo partly drawn) was 1.5%; that for `Cc1ccccc1Nc1nc2ccccc2nc1NS(=O)(=O)c1ccccc1` was 18.1%.
As to `COc1ccc(S(=O)(=O)N/N=C/C(=O)OCOC(=O)C(C)(C)C)cc1`, the growth inhibition is -25.9%.
